Bioassay records deposited in PubChem by National Center for Advancing Translational Sciences (NCATS).
KDM5B inhibitor: Primary screen for KDM5B Histone Demethylases FDH-coupled qHTS; 2.6% of 220,000 active; Potency, µM (series often up to 57.7 µM), actives largely listed as inhibitors; AID 1347165, 2019; KDM5B demethylase, FDH-coupled NADH fluorescence (FDH is formaldehyde dehydrogenase); active means well fitted inhibition curve with a large enough effect; further: 0% is about no effect; nearly all actives have a fitted effect of over 70% in size
Target sequence (Q9UGL1 whole entry, looked up): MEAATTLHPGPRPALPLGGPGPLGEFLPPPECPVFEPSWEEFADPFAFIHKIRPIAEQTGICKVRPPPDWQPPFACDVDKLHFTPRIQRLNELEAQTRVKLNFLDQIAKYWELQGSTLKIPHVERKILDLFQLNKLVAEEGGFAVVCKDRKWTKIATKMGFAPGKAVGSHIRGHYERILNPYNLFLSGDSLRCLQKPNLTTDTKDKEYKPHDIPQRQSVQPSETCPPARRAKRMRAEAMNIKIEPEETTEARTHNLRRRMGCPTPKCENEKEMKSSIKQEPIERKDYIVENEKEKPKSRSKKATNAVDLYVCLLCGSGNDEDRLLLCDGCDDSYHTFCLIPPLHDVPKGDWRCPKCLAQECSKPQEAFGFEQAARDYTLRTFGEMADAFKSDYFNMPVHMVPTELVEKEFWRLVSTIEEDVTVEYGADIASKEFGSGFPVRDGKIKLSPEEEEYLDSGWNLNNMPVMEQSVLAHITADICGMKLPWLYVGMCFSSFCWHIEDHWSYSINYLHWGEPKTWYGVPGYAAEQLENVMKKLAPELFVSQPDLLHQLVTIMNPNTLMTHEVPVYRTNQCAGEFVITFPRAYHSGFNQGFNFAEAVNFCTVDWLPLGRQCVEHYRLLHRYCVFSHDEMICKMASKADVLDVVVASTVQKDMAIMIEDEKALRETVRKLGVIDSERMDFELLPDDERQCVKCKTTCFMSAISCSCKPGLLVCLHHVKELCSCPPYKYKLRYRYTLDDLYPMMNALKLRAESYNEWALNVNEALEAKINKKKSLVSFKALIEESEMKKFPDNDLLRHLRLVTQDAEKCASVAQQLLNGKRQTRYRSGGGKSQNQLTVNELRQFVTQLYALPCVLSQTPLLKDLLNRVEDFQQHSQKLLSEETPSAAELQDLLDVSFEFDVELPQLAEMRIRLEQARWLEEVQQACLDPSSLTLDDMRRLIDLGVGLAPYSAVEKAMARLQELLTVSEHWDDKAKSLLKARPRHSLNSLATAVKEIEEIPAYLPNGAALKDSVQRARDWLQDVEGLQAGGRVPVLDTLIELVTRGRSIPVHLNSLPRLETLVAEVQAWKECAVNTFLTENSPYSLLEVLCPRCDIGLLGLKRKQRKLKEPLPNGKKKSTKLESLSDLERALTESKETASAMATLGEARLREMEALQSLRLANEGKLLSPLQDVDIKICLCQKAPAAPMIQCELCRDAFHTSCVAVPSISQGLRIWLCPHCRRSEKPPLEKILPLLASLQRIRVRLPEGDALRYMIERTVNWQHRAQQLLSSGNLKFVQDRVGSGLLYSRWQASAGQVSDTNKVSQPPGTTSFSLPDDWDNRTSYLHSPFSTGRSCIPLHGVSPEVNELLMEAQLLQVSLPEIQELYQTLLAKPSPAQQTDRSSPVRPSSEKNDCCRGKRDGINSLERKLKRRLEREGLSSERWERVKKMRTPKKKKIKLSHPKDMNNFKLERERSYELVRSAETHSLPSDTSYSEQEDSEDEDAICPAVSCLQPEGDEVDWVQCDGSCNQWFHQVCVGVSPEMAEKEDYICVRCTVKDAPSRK
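Here, H3K4me3 peptide (12.5 µM in substrate mix) is demethylated by KDM5BΔAP, 200 nM final, after 10 min compound exposure. Formaldehyde product is coupled through FDH (0.25 U/mL in mix) to NADH fluorescence; 30-min ΔRFU feeds dose-response curves.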
* hit, by the source's call; i = inactive. Many of the other results were omitted from the sample, so hits are more common in it than they were. Potency means the concentration at half of the fitted maximal effect.

SMILES	KDM5B inhibitor
CC(C)NC(=O)c1nc(-c2ccc(Cl)nc2)c2ccccn12	32µM*
COC(=O)c1ccccc1NC(=O)c1cc(C)nc2c1c(C)nn2-c1ccc(C)cc1	i
Cc1cc(C)c(S(=O)(=O)NCCn2c(C)cnc2C2CC2)cc1C	i
Cc1cc(C)c(NC(=O)CN(C)C(=O)C2CC(=O)N(Cc3ccccc3Cl)C2)c(C)c1 (stereo not given)	i
CCc1ccc(-c2noc(CCC(=O)Nc3nc4ccccc4n3CC)n2)cc1	i
COCc1ccc2c(c1)c(OC(C)(C)C(=O)NCCCN1CCCC1=O)nn2Cc1cccnc1	i
O=C1CCN(C(=O)CCCc2ccccc2)CCCCCCN1	i
Cc1cc(C)cc(-c2nc(C3CC(=O)N(c4ccc(Cl)cc4)C3)no2)c1 (stereo not given)	i
O=C(C1CC(=O)N(c2n[nH]c3cccc(F)c23)C1)N1CCN(c2ccc(Cl)cc2)CC1 (stereo not given)	22µM*
Cc1ccc2nc3c(n2c1)C(c1ccccc1OCCN(C)C)CC(=O)NC3 (stereo not given)	32µM*
CCc1cc(=O)oc2cc(OCc3nc(C)no3)ccc12	i
COC(=O)C1C(=O)CC(C)(O)C(C(=O)OC)C1c1ccc(F)cc1 (stereo not given)	i
COCCN(Cc1ccccn1)Cc1cc(=O)c2cc(C)cc(C)c2[nH]1	28µM*
COc1ccccc1N1CCN(c2nccnc2SCC(=O)Nc2cccc(Cl)c2C)CC1	i
CCN1CC(CN(C)Cc2nc(-c3ccc(C(F)(F)F)cc3)no2)CC1=O (stereo not given)	i
O[C@@H]1C[C@@H](c2nnc3n2CCN(Cc2cccc4[nH]ccc24)C3)N(Cc2ccccc2)C1	25µM*
O=C(NCc1nnc2n1C(C(=O)NCc1ccc(F)cc1)CC2)c1ccc(Cl)cc1Cl (stereo not given)	i
c1csc(CN2CCn3c(nnc3C3CCCNC3)C2)c1 (stereo not given)	i
Cc1ccccc1OCCCOc1ccc(Cl)cc1/C=N/NC(=O)c1ccccc1	i
COc1cccc(CN2Cc3nc(OCc4ccc(F)cc4)ccc3OCC2=O)c1	i
N#Cc1cccc(OCc2ccc(C#N)cc2F)c1	i
Cc1ccc(C(=O)/C=C/c2sccc2C)cc1	i
CCn1nc(C(=O)Nc2ccc(C)c(S(=O)(=O)N(C)C)c2)c2ccccc2c1=O	i
O=C(NCc1nnc2n1C(C(=O)NCc1ccncc1)CC2)c1ccccc1 (stereo not given)	i
Cc1c(C(=O)C(=O)N(C)Cc2ccccc2)c2ccccc2n1C	i
SMILES	KDM5B inhibitor
O=C(NCc1ccc2c(c1)OCO2)C1CC(c2ccccc2)CN(C(=O)c2ccccc2F)C1 (stereo not given)	i
Cc1ccc2c(CC(=O)N(Cc3cccs3)C3CC3)coc2c1C	i
O=C(NC[C@H]1Cn2c(-c3ccc(F)cc3)cnc2CO1)NC1CCCCC1	i
CCn1cc(-c2ccc(Cl)cc2)cc1C(=O)NCCN1CCOCC1	i
COc1ccc(NC(=O)c2cc3n(n2)CC(c2ccc4c(c2)OCO4)OC3)c(OC)c1 (stereo not given)	35µM*
CCc1cccc2c(C3=CCN(C(=O)c4ccccc4)CC3)c[nH]c12	i
Cc1ccccc1NC(CNS(=O)(=O)c1ccccc1)c1ccccc1 (stereo not given)	i
COc1ccc(-c2c(C)c3c(n2C)C(c2ccccc2)Oc2ccccc2-3)cc1 (stereo not given)	i
Cc1c(-c2ccccc2)sc2ncn(CC(=O)NC3CCCc4ccccc43)c(=O)c12 (stereo not given)	i
O=C(Nc1cccc(F)c1)N1CC2CC(C1)[C@H]1CCCC(=O)N1C2 (stereo not given in full)	i
COCC(=O)N(C1CCOCC1)C1CCN(C(=O)c2ccc(OC)nc2)CC1	i
COc1ccc(CN2Cc3cc(NC(=O)c4ccccc4F)ccc3OC(C)C2=O)c(OC)c1 (stereo not given)	i
Cn1cc(-c2cc(=O)c3ccnc(NCc4ccc(F)cc4)c3o2)cn1	32µM*
COc1ccccc1Oc1c(C)oc2cc(OC(C)=O)ccc2c1=O	i
COc1ccc(-c2[nH]nc3ncc(-c4ccc(F)cc4OC)nc23)c(C)c1	7.9µM*
O=C1NCCCN1C1CCN(Cc2cccc(OC(F)(F)F)c2)CC1	i
COc1ccc(CCC(=O)N2CCC(Cc3nc(C4CC4)n[nH]3)CC2)cc1	20µM*
O=C(NCC1CC1)C1(CCO)CCN(Cc2ccccc2)C1 (stereo not given)	i
CCOC(=O)N1CCC(NC(=O)c2cc3ccc(OC)cc3[nH]2)CC1	i
Cn1cc(-c2nc(N3CCOCC3)cc3c2CN(c2ccccc2)C3=O)cn1	20µM*
COc1ccccc1Cc1nccc(C2(c3ccccc3Cl)CCNCC2)n1	i
CCOC(=O)COc1ccc(/C=C2/NC(=O)NC2=O)cc1Br	i
O=C(Cn1nc2c(cc1=O)CCCCC2)N1CCC(c2ccccc2)CC1	i
CC(=O)c1c(C)[nH]c(-c2csc(NC3CCCC3)n2)c1C	i
O=C1c2cnc(-c3ccccc3)nc2OCCN1c1cccc(C(F)(F)F)c1	i
